# Results published in PubChem BioAssay.
# Experiment: anti-His antibody binders, primary screen, artefact control for SMM control protein annotation, biochemical, small-molecule microarray, 635 nm fluorescence (AID 1128);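 note: score merges feature fluorescence with signal-to-noise for each printed compound spot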
# Details: anti-His Alexa647 antibody binding, higher = more signal
row,SMILES,composite z-score
1,CC(C)c1ccc(NN2C(C(O)c3c(F)cccc3Cl)C=CC3C(=O)N(c4ccccc4)C(=O)C32)cc1 (stereo not given),0.825
2,CC(C)(C)OC(=O)CC[C@@]1(C(=O)O)N=C(c2ccc(OCCCO)cc2)O[C@@H]1c1ccccc1N=[N+]=[N-],1.5
3,COC(=O)C[C@@H]1C[C@H](C)[C@]2(O1)C(=O)N(Cc1ccccc1)c1ccc(NC(C)=O)cc12,0.716
4,COCC1=C2[C@@H](CCc3ccccc3)OB(O)C[C@@H]2[C@@H]2C(=O)N(Cc3ccccc3)C(=O)[C@@H]2C1,-0.0926
5,C=CCOC(=O)[C@@H]1[C@H]2C(=O)O[C@H](c3ccccc3)[C@H](c3ccccc3)N2[C@H](c2ccc(OCCOC(=O)[C@@H]3C[C@@H]4C(=O)NCC(=O)N4[C@@H]3c3cccc(OCCO)c3)cc2)[C@@]12C(=O)Nc1ccc(I)cc12,1.26
6,C=CCC(OC(C)=O)[C@@H]1[C@@H](N(Cc2cccc3ccccc23)C(=O)c2ccc(C)cc2)c2cc(OCCCO)ccc2N1C(=O)Cc1ccc(OC)cc1 (stereo not given in full),0.0508
7,O=C1OCCC=C[C@H]2OC34C=CCN(Cc5ccccc5)C(=O)[C@H]3N(CCCCCO)C(=O)[C@@H]4C12 (stereo not given in full),0.206
8,O=C(OCCF)C1=CCC(c2cccc(Cl)c2)O1 (stereo not given),0.1
9,[N-]=[N+]=NCc1ccccc1[C@@H]1OC(c2ccc(OCCCO)cc2)=N[C@]1(Cc1ccccc1)C(=O)N1CCCCC1,2.4
10,Cc1cc(C)c(C(O)C2C=CC3C(=O)N(c4ccccc4)C(=O)C3N2Nc2ccc(C#N)cc2)c(C)c1 (stereo not given),1.21
11,C=C[C@@H](COC(C)=O)N(Cc1ccccc1[N+](=O)[O-])S(=O)(=O)c1ccc(Br)cc1,2.18
12,COc1ccc(C#Cc2ccc3c(c2)[C@]2(C(=O)N3)[C@H](c3ccc(O)cc3)N3[C@H](c4ccccc4)[C@H](c4ccccc4)OC(=O)[C@H]3[C@@H]2C(=O)NC[C@H](O)c2ccccc2)cc1,1.35
13,C=CCNC(=O)[C@@H]1[C@H]2C(=O)O[C@H](c3ccccc3)[C@H](c3ccccc3)N2[C@H](c2ccccc2OCCO)[C@@]12C(=O)Nc1ccc(C#CC3=CCCCC3)cc12,1.57
14,[N-]=[N+]=NCc1ccccc1[C@@H]1OC(c2ccc(OCCCO)cc2)=N[C@]1(Cc1ccccc1N=[N+]=[N-])C(=O)NCc1ccccc1,0.512
15,COCCOC(=O)N1C(=O)[C@@]2(c3cc(C#CCCO)ccc31)[C@H](c1ccccc1OCCO)N1[C@H](c3ccccc3)[C@H](c3ccccc3)OC(=O)[C@H]1[C@@H]2C(=O)N1CCN(c2ncccn2)CC1,1.64
16,CCCCC=C[C@@H](NC(=O)c1ccc(C(=O)OC)cc1)c1ccccc1,0.59
17,CC(C)NC(=O)[C@@H]1c2ccccc2C(=O)N(Cc2ccccc2Cl)[C@H]1c1ccc(CO)cc1,3.06
18,COc1cc2c(cc1OC)CN(C(=O)[C@@H]1[C@H]3C(=O)O[C@H](c4ccccc4)[C@H](c4ccccc4)N3[C@H](c3ccccc3OCCO)[C@@]13C(=O)Nc1ccc(C#CCNC(N)=O)cc13)CC2,1.62

row,SMILES,composite z-score
1,O=C1C=CC(=O)[C@@H]2CC(COc3ccccc3)=C3[C@@H](CCc4ccccc4)OB(O)C[C@@H]3[C@H]12,0.346
2,O=C(NCc1ccccc1)[C@]1(CCS(=O)(=O)c2ccccc2)N=C(c2ccc(OCCCO)cc2)O[C@@H]1c1ccccc1,1
3,COc1ccc(C#Cc2ccc3c(c2)[C@]2(C(=O)N3)[C@H](C(=O)NC[C@H](O)c3ccccc3)[C@H]3C(=O)O[C@H](c4ccccc4)[C@H](c4ccccc4)N3[C@@H]2c2ccc(OCCO)cc2)cc1,0.408
4,CCOc1cc(C(O)C2C=CC3C(=O)N(c4ccccc4)C(=O)C3N2Nc2ccc([N+](=O)[O-])cc2)ccc1O (stereo not given),0.73
5,[N-]=[N+]=NCc1ccccc1C[C@]1(C(=O)NCCN2CCOCC2)N=C(c2ccc(OCCCO)cc2)O[C@H]1c1ccccc1N=[N+]=[N-],0.853
6,C=C[C@@H](COC(C)=O)N(Cc1ccc([N+](=O)[O-])cc1)S(=O)(=O)c1ccc(Br)cc1,1.6
7,COc1ccc(CCNC(=O)[C@@]2(c3ccc([N+](=O)[O-])cc3)CC(=O)N(CC34CC5CC(CC(C5)C3)C4)[C@@H]2c2ccc(CO)cc2)cc1,1.59
8,COCC(=C=CC[C@H](O)c1ccc(OCCO)cc1)C[C@H](O)c1cc(Cl)cc(Cl)c1O,0.773
9,CO[C@H]1O[C@H](CO)[C@@H](OC(=O)Nc2ccc3c(c2)OCO3)[C@H](OC(=O)Nc2ccccc2)[C@H]1OC(=O)Nc1ccccc1,1.77
10,COc1ccc(C(O)C2C=CC3C(=O)N(c4ccccc4)C(=O)C3N2Nc2ccc([N+](=O)[O-])cc2)cc1OCc1ccccc1 (stereo not given),1.71
11,[N-]=[N+]=NCc1ccccc1C[C@]1(C(=O)NCC(O)CO)N=C(c2ccc(OCCCO)cc2)O[C@H]1c1ccccc1N=[N+]=[N-] (stereo not given in full),2.99
12,CCOC(=O)C[C@H]1[C@H](OC(=O)Cc2ccc3c(c2)OCO3)[C@@H](NC(=O)c2ccc(-c3ccccc3)cc2)c2cc(OCCCO)ccc2N1C(=O)c1ccccc1,0.18
13,CS(=O)(=O)CCOC(=O)C1=CC(CCCO)=CC(c2cccs2)N(Cc2cc3c(cc2Br)OCO3)C=C1C(=O)OCCS(C)(=O)=O (stereo not given),1.16
14,COc1ccc([Si](C)(C)[C@H]2[C@H](CC(=O)N(CCO)Cc3ccccc3)O[C@@]3(C(=O)N(Cc4cccc(N5CCC5=O)c4)c4ccccc43)[C@@H]2C)cc1,2.18
15,COc1cccc(C(=O)O[C@H]2CC[C@]3(C)C4=C(CCC3C2(C)C)[C@]2(C)CC[C@H]([C@H](C)CCCC(C)C)[C@@]2(C)CC4)c1 (stereo not given in full),0.0291
16,CC(C)NC(=O)[C@@H]1c2ccccc2C(=O)N(Cc2ccccc2)[C@H]1c1ccc(CO)cc1,0.166
17,COc1ccc([Si](C)(C)[C@@H]2[C@@H](CC(=O)N(CCO)Cc3ccccc3)O[C@]3(C(=O)N(C)c4ccccc43)[C@H]2C)cc1,1.93
